RecA splice inh: inhibitors of M. tuberculosis RecA intein splicing. 0.75% of 290,000 active. inhibition, % (concentration not given with the values). cell-free RecA intein splicing, fluorescence. P9WHJ3; in the data active means inhibition above about 30%
Target sequence (P9WHJ3 whole entry, looked up, canonical isoform): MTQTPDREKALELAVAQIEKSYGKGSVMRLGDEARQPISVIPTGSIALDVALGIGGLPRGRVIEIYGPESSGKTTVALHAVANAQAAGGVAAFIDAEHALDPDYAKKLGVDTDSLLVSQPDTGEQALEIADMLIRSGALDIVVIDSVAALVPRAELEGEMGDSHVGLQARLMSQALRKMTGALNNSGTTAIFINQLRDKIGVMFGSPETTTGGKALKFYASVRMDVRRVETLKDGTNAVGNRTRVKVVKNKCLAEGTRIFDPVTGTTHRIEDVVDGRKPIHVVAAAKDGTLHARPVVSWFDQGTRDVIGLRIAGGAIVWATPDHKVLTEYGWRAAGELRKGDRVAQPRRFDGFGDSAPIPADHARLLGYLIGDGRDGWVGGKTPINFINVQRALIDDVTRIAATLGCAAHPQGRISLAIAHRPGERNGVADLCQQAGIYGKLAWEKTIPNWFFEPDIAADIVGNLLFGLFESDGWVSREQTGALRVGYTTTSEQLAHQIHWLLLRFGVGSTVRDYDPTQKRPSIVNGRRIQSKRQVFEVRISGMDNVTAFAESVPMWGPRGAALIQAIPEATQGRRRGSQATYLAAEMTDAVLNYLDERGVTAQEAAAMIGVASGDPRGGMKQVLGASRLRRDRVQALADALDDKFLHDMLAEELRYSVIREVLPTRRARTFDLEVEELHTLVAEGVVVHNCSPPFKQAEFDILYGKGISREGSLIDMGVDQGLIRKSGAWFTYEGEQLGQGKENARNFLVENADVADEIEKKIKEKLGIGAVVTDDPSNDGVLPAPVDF
PrPC surface inh: cell surface PrPC inhibition, primary TR-FRET screen | P04156 | TR-FRET read-out | inhibition, % at 13.8 µM | 0.43% of 370,000 active | AID 720596; in the data active means inhibition above about 24%
BJeLR lethal: kills HRASV12-expressing BJeLR cells; 0.17% of 300,000 active; inhibition, % (test concentration not listed); BJeLR (HRASV12) viability, CellTiter-Glo ATP luminescence, 48 h; AID 1554; in the data active means inhibition above about 50%
GDH-TPI counter-1: counter-screen for M. tuberculosis FBA inhibitors: GDH-TPI coupled enzymes; GDH-TPI coupled enzyme counterscreen, NADH absorbance; inhibition, % at 4.8 µM; 1.2% of 360,000 active; AID 588335; in the data active means inhibition above about 30%
FBA Mtb inh: Mtb fructose-bisphosphate aldolase inhibition; P9WQA3; purified M. tuberculosis FBA, fluorescence read-out; inhibition, % at 1 µM; 2.3% of 360,000 active; AID 588726
Mtb FBA inh conf: Mtb FBA inhibition, confirmed. AID 651616. 78% of 5,600 active. inhibition, % at 1 µM. shares compounds with FBA Mtb inh. purified M. tuberculosis FBA, fluorescence read-out
GDH-TPI counter-2: counter-screen for M. tuberculosis FBA inhibitors: GDH-TPI coupled enzyme inhibition. shares compounds with FBA Mtb inh. GDH-TPI coupled enzyme counterscreen, fluorescence. inhibition, % at 1 µM. 81% of 5,600 active; in the data active means inhibition above about 10%
Numbers stand for hits. This is a sample that favours compounds with a hit; in the whole collection about 4.2% have one here. Unless noted, no stated cut-off is given here; in the data, active means inhibition above about 27%; inactive means the rest.

`CC(C)C(=O)Nc1ccc(-c2nnc(-c3ccccc3)o2)cc1` gave RecA splice inh inactive, PrPC surface inh inactive, BJeLR lethal inactive, GDH-TPI counter-1 inactive, FBA Mtb inh 33.1, Mtb FBA inh conf 47.2 and GDH-TPI counter-2 35.5.
`Cc1nc2ccc(N)cc2c(=O)n1Cc1ccc(Cl)cc1` gave RecA splice inh inactive, PrPC surface inh inactive, BJeLR lethal inactive, GDH-TPI counter-1 inactive, FBA Mtb inh 41, Mtb FBA inh conf 40 and GDH-TPI counter-2 33.
CC1CCCN(Cc2c(O)ccc3c4c(c(=O)oc23)CCCC4)C1 (stereo unspecified) was read as RecA splice inh inactive, PrPC surface inh inactive, BJeLR lethal inactive and GDH-TPI counter-1 inactive.
`COC(=O)c1cc2c(c3c4cc(F)ccc4n(S(=O)(=O)c4ccc(C)cc4)c13)C(=O)N(Cc1ccccc1OC)C2` gave PrPC surface inh inactive.
COc1ccc(-c2cc(C(F)F)n3ncc(C(=O)N4CCSCC4)c3n2)cc1 was read as RecA splice inh inactive, PrPC surface inh inactive, BJeLR lethal inactive, GDH-TPI counter-1 inactive and FBA Mtb inh inactive.
CCCCN(CC)CCNC(=O)c1cc2c(=O)[nH]c3ccccc3c2s1 was read as RecA splice inh inactive, PrPC surface inh inactive, BJeLR lethal inactive, GDH-TPI counter-1 inactive, FBA Mtb inh 39, Mtb FBA inh conf active and GDH-TPI counter-2 active.
Screening Cc1nn(C)cc1NC(=O)C[C@H]1CC[C@H]2[C@@H](COc3ccc(NC(=O)Nc4ccccc4)cc3C(=O)N2C)O1 returned PrPC surface inh inactive.
For CCOc1cc2c(C#N)c(N3CCNCC3)nc(N)c2c(N)n1 the results were RecA splice inh inactive, PrPC surface inh inactive, BJeLR lethal inactive, GDH-TPI counter-1 inactive, FBA Mtb inh 40.3, Mtb FBA inh conf 151.0 and GDH-TPI counter-2 125.2.
`N#CC1=C(O)C(c2ccccc2)n2c1nc(=O)c1ccccc12` (stereo unspecified) gave RecA splice inh inactive, PrPC surface inh inactive, BJeLR lethal inactive, GDH-TPI counter-1 inactive, FBA Mtb inh 85, Mtb FBA inh conf 137 and GDH-TPI counter-2 129.
Screening Cc1ccc(-c2nc(C#N)c(NCCc3ccccn3)o2)cc1 returned RecA splice inh inactive, PrPC surface inh inactive, BJeLR lethal inactive, GDH-TPI counter-1 inactive and FBA Mtb inh inactive.
For Cc1nc(NC(=O)c2ccc([N+](=O)[O-])cc2Cl)sc1C(=O)N(C)C the results were RecA splice inh inactive, PrPC surface inh inactive, BJeLR lethal inactive, GDH-TPI counter-1 inactive, FBA Mtb inh 90.7, Mtb FBA inh conf active and GDH-TPI counter-2 162.3.
Screening O=C(Nc1ccc(F)cc1)OCc1cn(Cc2c(F)cccc2F)nn1 returned PrPC surface inh inactive.
`CC1CCCCN1Cc1c(O)ccc2c(=O)c(-c3ccccc3)coc12` (stereo unspecified) gave RecA splice inh inactive, PrPC surface inh inactive, BJeLR lethal inactive, GDH-TPI counter-1 inactive, FBA Mtb inh 66, Mtb FBA inh conf 77 and GDH-TPI counter-2 57.
For Cc1cc(N2CCN(C(=O)OC(C)(C)C)C[C@@H]2C)ccc1Br the results were PrPC surface inh inactive.
Cc1cccc(NS(=O)(=O)Cc2ccccc2)n1 was read as RecA splice inh inactive, PrPC surface inh inactive, BJeLR lethal inactive, GDH-TPI counter-1 inactive, FBA Mtb inh 66, Mtb FBA inh conf 66 and GDH-TPI counter-2 54.
Cc1cc2c(c(=O)o1)[C@@]1(C(=O)N(C)c3ccccc31)C1=C(CCCC1=O)O2 was read as PrPC surface inh inactive.
Screening CC(=O)Nc1ccc(N/C=C(\C#N)S(=O)(=O)c2ccc(Cl)cc2)cc1 returned RecA splice inh inactive, PrPC surface inh inactive, BJeLR lethal inactive, GDH-TPI counter-1 inactive and FBA Mtb inh inactive.
O=C(N/N=C/c1ccc(Cl)cc1Cl)c1cccc(N2CCCC2=O)c1 was read as RecA splice inh inactive, PrPC surface inh inactive, BJeLR lethal inactive, GDH-TPI counter-1 inactive and FBA Mtb inh inactive.
`COCCCNc1nc(SCc2ccccc2)nc2sc3c(c12)CCC3` gave RecA splice inh inactive, PrPC surface inh inactive, BJeLR lethal inactive, GDH-TPI counter-1 inactive, FBA Mtb inh 34, Mtb FBA inh conf 97 and GDH-TPI counter-2 78.
COc1cc(/C=N/NC(=O)c2cc(-c3ccccc3)nc3ccccc23)cc(OC)c1O was read as RecA splice inh inactive, PrPC surface inh inactive, BJeLR lethal inactive, GDH-TPI counter-1 inactive and FBA Mtb inh inactive.
Screening CCOC(=O)c1c(-c2ccccc2Cl)cn2ccccc12 returned RecA splice inh inactive, PrPC surface inh inactive, BJeLR lethal inactive, GDH-TPI counter-1 inactive, FBA Mtb inh 61, Mtb FBA inh conf 74 and GDH-TPI counter-2 68.
`CCOC(=O)C1=NOC(C(=O)NC2CCCC2)(C(=O)c2ccc(OC)cc2)C1` (stereo unspecified) gave PrPC surface inh inactive.
`CCN(CC)c1ccc(C=Nc2cc(C)cc(C)c2)c(O)c1` gave RecA splice inh inactive, PrPC surface inh inactive, BJeLR lethal inactive, GDH-TPI counter-1 inactive and FBA Mtb inh inactive.
`COc1ccc2c(c1)nc(NCCO)n2C` gave RecA splice inh inactive, PrPC surface inh inactive, BJeLR lethal inactive, GDH-TPI counter-1 inactive, FBA Mtb inh 37, Mtb FBA inh conf 187 and GDH-TPI counter-2 170.
`COc1ccc2c(OC)c3ccoc3nc2c1OC` gave RecA splice inh inactive, PrPC surface inh inactive, BJeLR lethal inactive, GDH-TPI counter-1 inactive, FBA Mtb inh 96.1, Mtb FBA inh conf 192.2 and GDH-TPI counter-2 166.2.
For Cc1cccc(NC(=O)C(C)SCc2nc3sc4c(c3c(=O)[nH]2)CCCC4)n1 (stereo unspecified) the results were RecA splice inh inactive, PrPC surface inh inactive, BJeLR lethal inactive, GDH-TPI counter-1 inactive, FBA Mtb inh 31, Mtb FBA inh conf 153 and GDH-TPI counter-2 93.
`COCCn1c(=NC(=O)c2ccc3c(c2)OCCO3)sc2cc(S(N)(=O)=O)ccc21` gave RecA splice inh inactive, PrPC surface inh inactive, BJeLR lethal inactive, GDH-TPI counter-1 45.0, FBA Mtb inh 108.8, Mtb FBA inh conf 76.2 and GDH-TPI counter-2 49.8.
`CC(C)(C)c1ccc(C(=O)Nc2ccc(Oc3cccnc3)nc2)cc1` gave PrPC surface inh inactive, BJeLR lethal inactive, GDH-TPI counter-1 inactive and FBA Mtb inh inactive.
O=C(COc1ccccc1)Nc1ccc(-c2nnc(-c3ccco3)o2)cc1 was read as RecA splice inh inactive, PrPC surface inh inactive, BJeLR lethal inactive, GDH-TPI counter-1 inactive, FBA Mtb inh 35.7, Mtb FBA inh conf inactive and GDH-TPI counter-2 inactive.
For Cc1ccc2nc(NCCO)nc(-c3ccccc3)c2c1 the results were RecA splice inh inactive, PrPC surface inh inactive, BJeLR lethal inactive, GDH-TPI counter-1 inactive, FBA Mtb inh 37.5, Mtb FBA inh conf 73.4 and GDH-TPI counter-2 48.3.
For Cc1cccc(NC(=O)c2cnc3sccn3c2=O)c1 the results were RecA splice inh inactive, PrPC surface inh inactive, BJeLR lethal inactive, GDH-TPI counter-1 inactive and FBA Mtb inh inactive.
For COc1ccc(CCNC(=O)C2CCN(C(=O)c3ccccc3C)CC2)cc1 the results were RecA splice inh inactive, PrPC surface inh inactive, BJeLR lethal inactive, GDH-TPI counter-1 inactive, FBA Mtb inh 49, Mtb FBA inh conf inactive and GDH-TPI counter-2 inactive.

Bioassay records (PubChem BioAssay)
